DT40 TDP1 no CPT: qHTS for Inhibitors of human tyrosyl-DNA phosphodiesterase 1 (TDP1): qHTS in cells in absence of CPT; DT40 Tdp1-/- hTDP1 cells, no CPT, ATP luminescence, 48 h; Potency, µM (top dose mostly 46.2 µM), for inactives: top-dose activity change, negative = growth inhibition, usual class: inhibitors; 420,000 tested, 15% active; further: potency means the concentration at half of the fitted maximal effect; nearly all actives have a fitted effect of over 55% in size
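Stably hTDP1-transfected Tdp1-null chicken DT40 cells were treated with library compounds minus camptothecin and grown for at least 48 hr at 37 °C, after which cellular ATP was quantified by luminescence.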
IL-1B inflam inh: qHTS for Inhibitors of Inflammasome Signaling: IL-1-beta AlphaLISA Primary Screen; THP-1 LPS/ATP IL-1B secretion, AlphaLISA, 16 h; stronger effect = lower value; activity change, % at 57.5 µM; 360,000 tested, 4.7% active; AID 743279, 2014; in the data active means activity change below about -50%; inconclusive means mostly about -30% to -49%
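Secreted IL-1B measured by AlphaLISA bead assay after 16 h compound exposure of THP-1 cells; compounds (final up to 57.5 uM) added 1 h before LPS (250 ng/mL) and ATP (1.25 mM) stimulation; lower signal means less secretion.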
HT1080-NT tox: qHTS for induction of synthetic lethality in tumor cells producing 2HG: qHTS for the HT-1080-NT fibrosarcoma cell line. HT-1080-NT fibrosarcoma viability, CellTiter-Glo ATP luminescence, 48 h. Potency, µM (titrated, usually from 46.1 µM), without a hit: at the top dose activity, negative = less viability, actives largely listed as cytotoxic. 360,000 tested, 1.6% active. AID 686970, 2013;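 further: NT is the 2HG producing partner of a matched IDH1 knockdown line; potency means the concentration at half of the fitted maximal effect; 0% = DMSO-treated cells and -100% = media-only wells without cells; nearly all actives have a fitted effect of over 55% in size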
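Toxicity toward the 2HG-producing NT line was scored as %Activity, normalised to DMSO and no-cell wells, from CellTiter-Glo luminescence after 48 hours' treatment.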
TDP1 cell CPT: qHTS for Inhibitors of human tyrosyl-DNA phosphodiesterase 1 (TDP1): qHTS in cells in presence of CPT; chicken DT40 Tdp1-/-;hTDP1 cells + 20 nM CPT, ATP luminescence, 48 h; Potency, µM (series often up to 46.2 µM), inactives show at the top dose activity change, negative = growth inhibition, usual class: inhibitors; 420,000 tested, 12% active; AID 686979, 2013; further: potency means the concentration at half of the fitted maximal effect; nearly all actives have a fitted effect of over 55% in size
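Chicken DT40 Tdp1-/- cells stably complemented with human TDP1 were seeded at 400 cells/well in medium containing 20 nM camptothecin, exposed to pin-transferred compounds, and grown at 37 °C for at least 48 hr. Viability was read as ATP luminescence.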
HT1080 IDH1KD tx: qHTS for induction of synthetic lethality in tumor cells producing 2HG: qHTS for the HT-1080-IDH1KD cell line; HT-1080 IDH1 knockdown viability, ATP luminescence, 48 h; AID 686971, 2013; Potency, µM (highest dose often 46.1 µM), for the others: top-dose activity, negative = toxicity, most hits filed as cytotoxic; 360,000 tested, 2% active;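 further: potency means the concentration at half of the fitted maximal effect; 0% = DMSO wells and -100% = cell-free medium wells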
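IDH1KD HT-1080 cells, 750/well, RPMI + 5% FBS; compound pinned after 2 h settling; 48 h, 37 °C; CellTiter-Glo luminescence; % activity normalised to DMSO and no-cell wells; curves fitted, classed by r2 and efficacy.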
An asterisk follows results filed as active; ? = inconclusive; nt = no result shown; [ ] = another dose, or the depositor's remark. This is a sample that favours compounds with a hit; in the whole collection about 19% have one here. Unless noted, the call rests on the fitted dose curve; in most records, active means well fitted curve in the direction sought with a large enough effect; inconclusive means small, poorly fitted or top-dose-only effect, or another doubt; inactive means no such curve, though single readings can be large; an effect the other way counts as inactive or inconclusive. Unless noted, on the % scale 0 is the no-effect control and ±100 the full control effect.

SMILES	DT40 TDP1 no CPT	IL-1B inflam inh	HT1080-NT tox	TDP1 cell CPT	HT1080 IDH1KD tx
COc1cc(C(=O)OCC(=O)Nc2ccc(N3CCOCC3)cc2)ccc1OCC(C)C	?	26.8	1.7%	-9.1%	-1.4%
Cc1ccc(C)c(S(=O)(=O)NCc2ccncc2)c1	20.6µM*	27.7	-12.2%	?	?
CCC(=O)N(C)C[C@@H]1Oc2ncc(Br)cc2C(=O)N([C@@H](C)CO)C[C@H]1C	-18.0%	4.1	?	5.7%	10.9%
COc1ccccc1NC(=O)CN1CCN(C2c3ccccc3-c3ccccc32)CC1	20.6µM*	15.6	?	18.4µM*	?
CCN(C1CCCCC1)S(=O)(=O)CCNC(=O)c1ccc2c(c1)OCO2	?	-19.0	1.1%	23.1µM*	1.4%
Cc1nn(-c2ccccc2)c(Cl)c1/C=N/NC(=O)CNC(=O)c1ccccc1Cl	?	1.9	-3.5%	20.6µM*	-4.2%
c1ccc2oc(-c3ccn[nH]3)cc2c1	4.6%	-1.5	25.3%	31.5%	5.0%
Cc1ccc(Cl)cc1NC(=O)COC(=O)c1ccccc1O	20.9%	-3.4	1.2%	-1.7%	15.9%
Cc1cc2ncn(S(=O)(=O)c3ccc(S(=O)(=O)N4CCCCCC4)cc3)c2cc1C	20.6µM*	25.4	6.0%	16.4µM*	?
Cc1cccc(C(=O)NC(=S)NNC(=O)COc2c(C)cccc2C)c1	?	12.0	-20.4%	?	-29.4%
Cc1ccc(Nc2nc(NCc3ccccc3)nc3ccsc23)c(C)c1	6.51µM*	?	?	23.1µM*	?
Cc1ccc(OCc2cc(=O)n3cc(C)sc3n2)c(C)c1	11.7%	nt	nt	-0.6%	nt
COc1ccc(C(=O)C2CCCN(C(=O)c3noc4c3CCCC4)C2)cc1F (stereo unspecified)	18.4µM*	5.3	7.5%	?	5.8%
O=C(NCc1ccco1)C1CCN(C(=O)c2ccc(Cl)cc2Cl)CC1	-0.4%	0.4	4.9%	10.9%	0.2%
Cc1ccccc1-n1c(O)c(C=NC2CCS(=O)(=O)C2)c2ccccc2c1=O (stereo unspecified)	?	-1.2	-4.8%	-29.4%	-0.2%
Cc1cccc(N2CCN(C(=O)CCS(=O)(=O)c3ccc4c(c3)CC(=O)N4C)CC2C)c1 (stereo unspecified)	?	nt	nt	16.4µM*	nt
CCc1ncc(CN2CCC(C(=O)Nc3cccc(-c4cscn4)c3)CC2)cn1	?	-3.2	0.6%	?	-2.1%
CCOc1ccccc1N(CC(=O)N1CCC(C)CC1)S(=O)(=O)c1ccc(C)cc1	14.6µM*	-3.4	-6.0%	9.2µM*	-17.4%
CCOC(=O)[C@]12CCC=C1N(Cc1ccco1)C(=O)[C@H](CC(=O)N1CCCCC1)C2	-8.7%	-8.4	25.0%	-7.8%	10.6%
Cc1occc1C(=O)NCc1cccs1	-25.5%	6.1	0.9%	-8.8%	7.1%
Cc1c(Cl)ccc2sc(N3CCN(C(=O)C4CC4)CC3)nc12	5.8µM*	nt	nt	11.6µM*	nt
COc1ccc(N2CCN(S(=O)(=O)c3c(C)nc4sc(C)cn4c3=O)CC2)cc1	-12.9%	nt	nt	-8.7%	nt
CN1CCc2c(sc(NC(=O)C3CCCN3S(=O)(=O)c3ccc(Cl)s3)c2C(N)=O)C1 (stereo unspecified)	?	-4.5	5.7%	-2.1%	1.1%
COc1ccc(/C=C(/NC(=O)c2ccc(OC)c(OC)c2)C(=O)NCCCn2ccnc2)cc1	-5.5%	4.2	8.4%	0.2%	2.0%
COc1ccc(CC(=O)Nc2cc(S(=O)(=O)N3CCCCC3)ccc2C)cc1	20.6µM*	2.6	0.0%	?	-6.2%
SMILES	DT40 TDP1 no CPT	IL-1B inflam inh	HT1080-NT tox	TDP1 cell CPT	HT1080 IDH1KD tx
Cc1cc(C)c(NS(=O)(=O)c2ccc3c(c2)NC(=O)CCS3)c(C)c1	14.6µM*	0.0	-1.2%	?	-5.8%
Cc1nc(-c2cccc(NC(=O)c3cccc(S(=O)(=O)N4CCCC4)c3)c2)cs1	23.1µM*	-4.2	-2.0%	?	-13.5%
COc1cc(/C=N\NC(=O)C2COc3ccccc3O2)cc(OC)c1O (stereo unspecified)	-3.0%	-70.8*	-3.4%	-0.4%	-2.5%
COc1ccc(C2c3c(oc4cc(C)cc(C)c4c3=O)C(=O)N2Cc2ccco2)cc1OC (stereo unspecified)	13.5%	nt	nt	-0.3%	nt
Cc1ccc2nc(NC(=O)CSc3nc4c(c(=O)n3C)SC(C)C4)sc2c1 (stereo unspecified)	20.6µM*	-56.3*	-22.7%	20.6µM*	-26.0%
Cc1ccc(CN2C(=O)c3oc4ccc(C)cc4c(=O)c3C2c2ccc(O)cc2)cc1 (stereo unspecified)	?	nt	nt	16.4µM*	nt
COC(=O)C1=C(C)Nc2[nH]c(=S)[nH]c(=O)c2C1c1ccc(O)cc1 (stereo unspecified)	9.3%	0.1	9.0%	-9.6%	2.2%
O=C(C1CCC(CNc2nc(=S)[nH]c3ccccc23)CC1)N1CCN(c2ccccn2)CC1 (stereo unspecified)	18.4µM*	?	6.2%	18.4µM*	3.5%
CCc1cc(C(c2ccccn2)N2CCN(C)CC2)c(NC(=O)c2ccccc2)s1 (stereo unspecified)	?	-7.5	-7.5%	?	-8.0%
O=C(/C=C/Nc1ccc(Br)cn1)c1cccc(OC(F)F)c1	?	-7.7	?	?	-20.8%
Cc1ccc(CNC(=O)c2ccc(N3CCC4(CC3)CC(c3ccccc3)=NO4)c(NC(=O)c3cccc(C)c3)c2)cc1	-25.8%	2.3	2.3%	-0.8%	2.1%
O=C1C(=Cc2ccccn2)CCc2ccccc21	4.11µM*	-108.3*	?	14.6µM*	?
CO/N=C\CC(=O)Nc1ccc(Cl)cc1Cl	20.6µM*	1.2	?	11.6µM*	8.2µM*
COc1ccc(S(=O)(=O)Nc2cccc3c2O[C@H](CN(C)Cc2ccc(-c4ccccc4)cc2)[C@@H](C)CN([C@H](C)CO)C3=O)cc1	?	?	-17.0%	?	-13.7%
